Assay outcomes: PubChem BioAssay, National Center for Advancing Translational Sciences (NCATS)
Eya2 inh – Eya2 (human) phosphatase inhibition; O00167; recombinant Eya2, OMFP fluorescence dephosphorylation (OMFP is methylfluorescein phosphate); Potency, µM (highest dose often 76.9 µM), inactives show top-dose activity, negative = inhibition, hits mostly inhibitors; 330,000 tested, 0.006% active; further: potency means the concentration at half of the fitted maximal effect; on the % scale 0 is the no-effect control and ±100 the full control effect
Target sequence (O00167 whole entry, looked up): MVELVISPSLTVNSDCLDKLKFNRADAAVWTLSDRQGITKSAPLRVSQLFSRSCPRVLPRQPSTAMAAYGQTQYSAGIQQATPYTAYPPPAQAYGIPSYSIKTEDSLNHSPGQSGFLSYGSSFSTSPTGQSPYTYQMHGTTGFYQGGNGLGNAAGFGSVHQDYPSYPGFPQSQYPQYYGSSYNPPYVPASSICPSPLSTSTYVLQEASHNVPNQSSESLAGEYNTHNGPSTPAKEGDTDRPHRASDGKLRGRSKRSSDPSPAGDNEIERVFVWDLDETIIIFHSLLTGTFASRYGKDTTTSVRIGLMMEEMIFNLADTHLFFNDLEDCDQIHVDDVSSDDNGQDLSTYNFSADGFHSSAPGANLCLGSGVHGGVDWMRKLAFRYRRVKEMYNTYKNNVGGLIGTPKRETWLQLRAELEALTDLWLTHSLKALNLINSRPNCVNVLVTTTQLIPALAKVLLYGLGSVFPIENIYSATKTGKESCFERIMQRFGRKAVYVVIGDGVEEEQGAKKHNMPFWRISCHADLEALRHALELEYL
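Eya2 (0.2 uM) preincubated 10 min at ambient with compound, then OMFP substrate added at 50 uM; 10 min reaction in 50 mM HEPES pH 7.5, 50 mM NaCl, 5 uM MgCl2, 0.05% BSA, 1 mM DTT. Fluorescence read at Ex 485/Em 525 nm.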
CBFb-RUNX1 inh – blocks binding between human CBF-beta and RUNX1. Q01196+Q13951. AlphaScreen CBFb-His/RUNX1-biotin binding, biochemical. Potency, µM (titrated, usually from 59.8 µM), without a hit: at the highest dose activity, negative = inhibition, hits mostly inhibitors. 230,000 tested, under 10 active; further: % of control where 0% means no effect
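Room-temperature protein-protein interaction test with 30 nM each of His-tagged CBF-beta and biotinylated RUNX1, 15 min with compound, then 90 min with nickel plus streptavidin beads. Signal read in AlphaScreen mode.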
TRb-SRC2 inh – disrupts binding of human TR beta to SRC2; TRbeta-SRC2 peptide binding, fluorescence polarization; receptor liganded with 1 µM T3; Potency, µM (highest dose often 106 µM), for the others: top-dose activity change, negative = inhibition, most hits filed as inhibitors; 280,000 tested, 0.065% active; AID 1469;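 further: potency means the concentration at half of the fitted maximal effect; plate controls were bound peptide for no effect and peptide without receptor for full effect; nearly all actives have a fitted effect of over 50% in size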
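A fluorescence polarization screen tested compounds at multiple concentrations against complex formation between 0.6 uM TRb ligand-binding domain and 20 nM Texas Red SRC2 peptide, with 1 uM T3 present; readout after 5 hr.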
USP2a block – USP2a (human) protease inhibition | O75604 | USP2 core, Ub-CHOP2 coupled fluorogenic reporter, 485/531 | Potency, µM (series often up to 38.3 µM), without a hit: at the highest dose activity change, negative = inhibition, most hits filed as inhibitors | 330,000 tested, 0.01% active;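 further: potency means the concentration at half of the fitted maximal effect; plate controls were DMSO wells for no effect and full inhibition by NEM control for full effect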
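USP2 core (10nM final) preincubated 30min RT with compound in 20mM Tris-HCl pH 8.0, 2mM CaCl2, 2mM beta-mercaptoethanol, 0.05% CHAPS; 25nM Ub-CHOP2 plus 25nM reporter substrate added, fluorescence (Ex485/Em531) read after 60min.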
TexasRed fluor – counter-screen for TRb-SRC2 inhibitors: fluorescence interference. 280,000 tested, 0.29% active. TRb/SRC2 Texas Red total fluorescence interference. AID 1479. Potency, µM (titrated, usually from 106 µM), without a hit: at the highest dose fluorescence change, negative = quenching; active means well fitted curve in either direction with a large enough effect; inconclusive means small, poorly fitted or top-dose-only effect; further: potency means the concentration at half of the fitted maximal effect; on the % scale 0 is the no-effect control and ±100 the full control effect
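Flags fluorescent or light-absorbing compounds by total fluorescence, S + 2P, at 555 nm excitation and 632 nm emission. Mixture: 20 nM Texas Red SRC2 peptide, 0.6 uM human TRb LBD, 1 uM T3, 5% DMSO; compound exposure 5 h at ambient temperature.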
TSHR antagonist – antagonists of human thyroid stimulating hormone receptor; TSHR-expressing cells, TSH-stimulated cAMP HTRF, 2 h; hits give low values; activity change, negative = inhibition, % at 11.5 µM; 330,000 tested, 0.2% active;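 active means activity change below a set negative limit, meaning inhibition stronger than a set level, cut at about -70% in these data; inconclusive means activity change between two set negative limits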; further: on the % scale 0 is the no-effect control and ±100 the full control effect
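Cell-based HTRF cAMP assay; TSHR cells + compound, TSH EC80 (4nM final), 2 h, 37 deg C. Lysis with anti-cAMP cryptate and cAMP-d2, 30 min RT, read 665/620 nm.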
Numbers without * were called inactive; [ ] = remark or other dose. Compounds with a hit are over-represented: about 0.38% of the library has one in this group of screens. Unless noted, the call rests on the fitted dose curve; in most records, active means well fitted curve in the direction sought with a large enough effect; inconclusive means small, poorly fitted or top-dose-only effect, or another doubt; inactive means no such curve, though single readings can be large; an effect the other way counts as inactive or inconclusive.

What do the screens show for `Cc1ccccc1Nc1c(-c2cc(Br)ccc2F)nc2ccccn12`?
TRb-SRC2 inh: -3.6%; TexasRed fluor: 3.16µM*[quencher]

How did COc1ccc(NC(=O)CN(Cc2ccccc2)S(=O)(=O)c2ccc(C)cc2)cc1Cl do in these assays?
TRb-SRC2 inh: -10.7%; TexasRed fluor: 6.31µM*[quencher]

What do the screens show for `CCOCCOCCOC(C)=O`?
TRb-SRC2 inh: 6.1%[201 µM]; TexasRed fluor: -4.7%[201 µM]

Results for CCOc1ccc(CCNC(=O)c2ccc(-n3c(C)cc4c3CCC(C)C4)cc2)cc1OCC (stereo not given) ?
TRb-SRC2 inh: -2.5%; TexasRed fluor: 2.4%

What do the screens show for `COC(=O)C1(C(=O)OC)C[C@H]2CON=C2[C@H]1c1ccccc1`?
CBFb-RUNX1 inh: -4.1%; TRb-SRC2 inh: 9.9%; TexasRed fluor: -3.1%

What do the screens show for `COc1cccc(-c2nc(CS(=O)(=O)CC(=O)N3CCCCC3)c(C)o2)c1`?
Eya2 inh: 5.1%; USP2a block: -0.5%; TSHR antagonist: -96.9*

What do the screens show for `Cc1cc(O)c(C=O)c(O)c1C(=O)O`?
TRb-SRC2 inh: -5.5%; TexasRed fluor: -0.2%

Results for CC(C)Oc1ccc(CNC(=O)CN2C(=O)c3cccnc3Oc3ccc(Cl)cc32)cc1 ?
TRb-SRC2 inh: -0.9%; TexasRed fluor: 20µM*[quencher]

Results for CCc1ccc(C(=O)c2cnc3ccc(F)cc3c2S(=O)(=O)c2ccccc2)cc1 ?
TRb-SRC2 inh: -9.7%; TexasRed fluor: 25.1µM*[quencher]

How did N#Cc1c([N+](=O)[O-])cc([N+](=O)[O-])cc1S(=O)(=O)Cc1ccccc1 do in these assays?
Eya2 inh: 5.3%; USP2a block: -2.0%; TSHR antagonist: -80.9*

What do the screens show for `CCCn1cc(S(=O)(=O)c2ccc(C)c(C)c2)c(=O)c2cc(F)c(N3CCCCC3)cc21`?
TRb-SRC2 inh: -20.5%; TexasRed fluor: 282µM*[quencher]

How did COc1cc2cc3c4c(cc(OC)c(OC)c4c2cc1OC)CCN3C do in these assays?
CBFb-RUNX1 inh: inconclusive; TRb-SRC2 inh: inconclusive; TexasRed fluor: -5.6%

How did CC1(C)Cc2c(c(-c3ccccc3)[nH]c(=O)c2C#N)CS1 do in these assays?
Eya2 inh: 17.1%; CBFb-RUNX1 inh: -3.4%; TRb-SRC2 inh: -3.8%; USP2a block: -4.8%; TexasRed fluor: -5.7%; TSHR antagonist: 14.9

Results for Cc1ccc2oc(C(=O)Nc3ccc(S(=O)(=O)Nc4nc(C)cc(C)n4)cc3)cc(=O)c2c1 ?
TRb-SRC2 inh: -2.4%; TexasRed fluor: 31.6µM*[quencher]

How did Cc1cccc(N2CCN(C(=O)C3CCN(c4ncnc5c4nc4n5CCCCC4)CC3)CC2)c1C do in these assays?
Eya2 inh: 5.0%; TRb-SRC2 inh: 4.1%; USP2a block: -0.4%; TexasRed fluor: inconclusive; TSHR antagonist: -28.4

How did Cc1cccc(-c2noc(CN(C)C(=O)c3ccco3)n2)c1 do in these assays?
Eya2 inh: -2.3%; USP2a block: 3.3%; TSHR antagonist: -99.9*

What do the screens show for `CNc1nc(=O)n(C2CCCCC2)c(=O)n1C`?
TRb-SRC2 inh: 1.6%[201 µM]; TexasRed fluor: -1.1%[201 µM]

What do the screens show for `Cc1ccc(CNCc2ccccc2)s1`?
TRb-SRC2 inh: -12.6%; TexasRed fluor: 17.8µM*[quencher]

Results for COc1ccc(-c2cn3nc(N4CCCC(C(=O)Nc5ccccc5OC)C4)sc3n2)cc1 (stereo not given) ?
TRb-SRC2 inh: -4.2%; TexasRed fluor: 9.2%

Results for COC(=O)c1ccc(N)cc1O ?
Eya2 inh: 9.4%; CBFb-RUNX1 inh: -1.8%; TRb-SRC2 inh: -0.9%; USP2a block: 3.0%; TexasRed fluor: -0.7%; TSHR antagonist: 1.1

Results for COc1ccc(NC(=O)c2oc3ccccc3c2NC(=O)C23CC4CC(CC(C4)C2)C3)c(OC)c1 ?
TRb-SRC2 inh: -10.4%; TexasRed fluor: -3.7%

What do the screens show for `O=c1[nH]c(=S)[nH]c2c1CN(Cc1ccc(F)cc1)CC2`?
Eya2 inh: 6.2%; USP2a block: 1.3%; TSHR antagonist: -138.7*

Results for O=C=NCCCCCCN=C=O ?
TRb-SRC2 inh: -0.9%[201 µM]; TexasRed fluor: -3.8%[201 µM]

How did Cc1nc(-n2nc(C)c(Cc3ccccc3Cl)c2C)sc1C(=O)N1CCCCC1C (stereo not given) do in these assays?
TRb-SRC2 inh: -9.4%; TexasRed fluor: -3.7%

What do the screens show for `Cc1ccc(CNC(=O)CCS(=O)(=O)c2cc3c(cc2Cl)NC(=O)CO3)cc1`?
Eya2 inh: 6.6%; TRb-SRC2 inh: -2.6%; USP2a block: 3.1%; TexasRed fluor: -2.4%; TSHR antagonist: -8.3

What do the screens show for `Cc1cc(O)c(C=O)c2c1C(=O)Oc1c(COC(=O)/C=C/C(=O)O)c(O)c(C(=O)O)c(C)c1O2`?
TRb-SRC2 inh: inconclusive; TexasRed fluor: 7.08µM*[quencher]

Results for CCn1c(C)nc2cc(C(=O)NNC(=S)Nc3ccc(C)cc3)ccc21 ?
Eya2 inh: -16.2%; CBFb-RUNX1 inh: 6.6%; TRb-SRC2 inh: -1.2%; USP2a block: -0.9%; TexasRed fluor: 2.2%; TSHR antagonist: 0.5

How did CC(C)CC(=O)NC(=S)Nc1ccc(Cl)cn1 do in these assays?
Eya2 inh: -0.8%; CBFb-RUNX1 inh: -4.2%; TRb-SRC2 inh: -20.7%[53 µM]; USP2a block: -2.3%; TexasRed fluor: 3.98µM*[quencher]; TSHR antagonist: 27.9

Results for CC1=C(C(N)=O)N2C(=O)[C@@H](NC(=O)Cc3ccccc3)C2SC1 (stereo not given in full) ?
CBFb-RUNX1 inh: 6.8%; TRb-SRC2 inh: 5.2%; TexasRed fluor: -0.7%

What do the screens show for `COC(=O)c1ccc(=O)c2nc3/c(=C/O)c(O)cc(=O)c3[nH]c12`?
Eya2 inh: 2.4%; TRb-SRC2 inh: inconclusive; USP2a block: -22.7%; TexasRed fluor: 25.1µM*[quencher]; TSHR antagonist: -11.9

How did Cc1ccc(Nc2nc(N/N=C/c3c[nH]c4ccccc34)nc(N3CCOCC3)n2)cc1 do in these assays?
Eya2 inh: -2.3%; CBFb-RUNX1 inh: 0.4%; TRb-SRC2 inh: -4.4%; USP2a block: -13.6%; TexasRed fluor: 631µM*[quencher]; TSHR antagonist: 6.4

Results for O=C(NCc1ccc(F)cc1)C1CCCN(c2ncnc3onc(-c4ccc(F)cc4)c23)C1 (stereo not given) ?
TRb-SRC2 inh: -28.0%; TexasRed fluor: 15.8µM*[quencher]

Results for COc1ccc(NC(=O)Cn2c(=O)n(Cc3ccccc3)c(=O)c3oc4ccccc4c32)cc1Cl ?
TRb-SRC2 inh: -1.7%; TexasRed fluor: -1.3%

Results for O=C1c2ccccc2C(=O)N1CCCCSc1nnnn1-c1ccccc1 ?
Eya2 inh: 2.6%; CBFb-RUNX1 inh: 4.4%; TRb-SRC2 inh: 13.5%; USP2a block: -3.8%; TexasRed fluor: -1.3%; TSHR antagonist: -72.3*
